Source: PubChem BioAssay (several laboratories)
An excerpt weighted towards active compounds, which were near 1.1% of everything screened.
A1 inh – inhibitors of the anti-apoptotic protein A1, read as caspase activation; MEF A1-2A-BIM cells, Caspase-Glo 3/7 luminescence, 3 h; percent of clofoctol response, vehicle zero; caspase activation, % (no concentration beside the values); actives 0.066% (n = 330,000); AID 2462;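 active = over half of replicate activation scores above 10%, or exactly half above 10 with the replicate mean above 10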
HTR5A ag – HTR5A agonism, opioid heterodimer counter-screen. actives 0.61% (n = 340,000). HTR5A agonist assay, luminescence, cell-based. P47898. activation, % at 9.3 µM; in the data active = activation mostly above about 9.5%, no sharp cut-off; inactive = mostly below about 7.6%;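 also: 0% = cells with vehicle only and 100% = reference agonist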
Target sequence (P47898 whole entry, looked up): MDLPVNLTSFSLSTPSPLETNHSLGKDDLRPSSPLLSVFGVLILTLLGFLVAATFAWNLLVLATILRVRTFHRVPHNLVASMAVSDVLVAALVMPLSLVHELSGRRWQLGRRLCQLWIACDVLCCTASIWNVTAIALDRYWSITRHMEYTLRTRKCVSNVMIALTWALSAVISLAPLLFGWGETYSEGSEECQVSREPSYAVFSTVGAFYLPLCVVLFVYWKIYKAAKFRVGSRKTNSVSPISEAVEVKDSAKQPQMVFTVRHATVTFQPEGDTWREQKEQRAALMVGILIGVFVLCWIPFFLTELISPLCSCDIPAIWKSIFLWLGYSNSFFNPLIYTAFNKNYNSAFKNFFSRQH
MOR-DOR ag – OPRM1-OPRD1 heterodimerization agonism; cells, luminescence; AID 504326; P35372+P41143; activation, % at 9.3 µM; actives 0.3% (n = 340,000);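 also: 0% = vehicle-treated cells and 100% = reference agonist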
HTR5A inv ag – HTR5A inverse agonism, opioid heterodimer counter-screen | P47898 | HTR5A cell line, luminescence | inhibition, % at 9.3 µM | actives 0.083% (n = 340,000) | AID 504634; in the data active = inhibition mostly above about 23%, no sharp cut-off; inactive = mostly below about 18%;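 also: 0% = cells with DMSO and 100% = no-cell wells with DMSO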
MOR-DOR inv ag – mu-delta opioid heterodimer inverse agonism; cell-based MOR-DOR heterodimer luminescence; actives 0.21% (n = 340,000); P35372+P41143; inhibition, % at 9.3 µM; AID 504357; in the data active = inhibition above about 22%, passing the limit was not always enough;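 also: 0% = cells with DMSO and 100% = wells without cells with DMSO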
OPRM1-D1 ag cf – confirmation of human OPRM1-OPRD1 heterodimerization agonists; cells, MOR-DOR heterodimerization, luminescence complementation; actives 45% (n = 830); shares compounds with MOR-DOR ag; activation, % at 9.3 µM;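 also: 0% = vehicle-treated cells and 100% = reference agonist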
HTR5A ag counter – activates human HTR5A in OPRM1-OPRD1 agonist counter-screen; HTR5A agonist counterscreen, cell luminescence; activation, % at 9.3 µM; actives 8% (n = 830); AID 504905; shares compounds with MOR-DOR ag; in the data active = activation above about 17%;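 also: 0% = vehicle-treated cells and 100% = reference agonist response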
* hit, by the source's call; i = inactive; ? = inconclusive; nt = no result shown. Rule as the data show it, unless noted: active = activation above about 18%; inactive = the rest.

SMILES | A1 inh | HTR5A ag | MOR-DOR ag | HTR5A inv ag | MOR-DOR inv ag | OPRM1-D1 ag cf | HTR5A ag counter
C/C=C(\C)C(=O)OC(C)(C)[C@H]1Cc2cc3ccc(=O)oc3cc2O1 | -1 | 2 | 1 | -6 | -4 | nt | nt
Cc1ccc(NC(=O)c2nnn(CC(=O)Nc3ccc4c(c3)OCO4)c2N)cc1C | 1 | 8 | 23* | -29 | -116 | 9 | 4
COc1ccc(-c2nc(CN3CCC(C(=O)NC4CCCc5ccccc54)CC3)c(C)o2)cc1OC (centres undefined) | nt | 2 | 199* | 5 | i | 38* | 5
CCCn1nc([N+](=O)[O-])c(C(C#N)c2nc3ccccc3o2)c(Cl)c1=O (centres undefined) | 0 | -1 | -2 | 6 | 11 | nt | nt
O=C1CC(Cc2ccccc2)C(=O)N1Cc1ccco1 (centres undefined) | 0 | 2 | -2 | -12 | 11 | nt | nt
C/C(=N\O)c1oc2ccc3c(C)cc(=O)oc3c2c1C | 0 | nt | nt | nt | nt | nt | nt
CC(=O)c1cccc(OCC(O)CNCCOc2ccc(C)cc2)c1 (centres undefined) | 0 | -1 | 3 | 2 | -23 | nt | nt
O=C(c1ccc(Cl)c(S(=O)(=O)N2CCCC2)c1)N1CCN(c2ccccn2)CC1 | 0 | 12* | 3 | -66 | -14 | nt | nt
N#CCC(=O)Nc1ccc(C(=O)OCC(=O)C23CC4CC(CC(C4)C2)C3)cc1 | 0 | 1 | 2 | -19 | -10 | nt | nt
Cc1cc(CNC(=O)COc2ccccc2)c2ccccc2n1 | nt | 6 | -1 | -51 | 3 | nt | nt
COC(=O)C1=C(C(=O)OC)SC2(S1)C(C(=O)OC)=C(C(=O)OC)SC1=C2c2cc(C)ccc2NC1(C)C | 0 | -4 | 1 | -9 | -8 | nt | nt
CC(NC(=O)COC(=O)CNC(=O)C1CCCCC1)c1ccccc1 (centres undefined) | 0 | -3 | 0 | 8 | 0 | nt | nt
COc1cc2nc(N(CCCN(C)C)C(=O)c3ccc(S(=O)(=O)N4CCc5ccccc5C4)cc3)sc2cc1OC | 0 | 9 | -3 | -22 | 15 | nt | nt
CC(C)(C)c1cc(C(=O)NNC(=O)Nc2cccc(Cl)c2)n(Cc2ccccc2)n1 | -2 | 4 | 25* | -19 | -129 | 1 | 2
COc1ccc(NC(=O)CC2C(=O)N(c3ccc(Cl)cc3)C(=S)N2NC(=O)c2cccc(F)c2)cc1 (centres undefined) | 0 | 0 | 0 | -6 | -1 | nt | nt
Cc1nn(-c2ccccc2)c(N)c1N=Nc1ccc(Cl)cc1 | 1 | 11* | 1 | -30 | -6 | nt | nt
CN(C)CCCN(C(=O)c1ccc(S(=O)(=O)N2CCCCCC2)cc1)c1nc2ccc(F)cc2s1 | 1 | 2 | 155* | -3 | i | 3 | 2
O=S(=O)(NC1CC1)c1ccc(S(=O)(=O)N2CCCC3(CCCCC3)C2)cc1 | 0 | 6 | 40* | -22 | -227 | 32* | 2
CC1N(C(=O)N2CCOCC2)CCN1S(=O)(=O)c1ccc(Cl)cc1 (centres undefined) | 0 | 1 | -2 | -4 | 12 | nt | nt
O=C(NCCc1ccccc1)C(c1cccs1)N(C(=O)CCl)c1ccc(Cl)cc1 (centres undefined) | 3 | 32* | 87* | -85 | i | 14 | 4
O=c1cc(CN2CCN(S(=O)(=O)c3ccccc3)CC2)nc2ccc(Cl)cn12 | 1 | -8 | 1 | 20 | -2 | nt | nt
CC(=O)N[C@@H](C)C(=O)OC(C)C(=O)Nc1cccc([N+](=O)[O-])c1 (some centres undefined) | nt | 1 | -1 | -3 | 5 | nt | nt
COc1ccc(C2CC(c3ccc(OC)cc3)n3nc(NC(=O)c4cccs4)nc3N2)cc1 (centres undefined) | 0 | 1 | 26* | -18 | -134 | 48* | 2
COc1ccc2c(c1)c(N=NC(N)=S)c(O)n2CC(=O)c1ccccc1 | 2 | 7 | 19* | -29 | -110 | 15 | 8
CN(C)C(CNC(=O)c1cc(S(=O)(=O)N(C)c2ccccc2)ccc1Cl)c1ccccc1 (centres undefined) | 0 | 6 | -1 | -17 | 4 | nt | nt
SMILES | A1 inh | HTR5A ag | MOR-DOR ag | HTR5A inv ag | MOR-DOR inv ag | OPRM1-D1 ag cf | HTR5A ag counter
CCCCCCCCCCCCCCCC[N+](C)(C)CCN(Cc1ccc(OC)cc1)c1ncccn1 | -1 | 23 | 29* | -32 | -163 | 35* | 0
Cc1ccccc1C(=O)c1c[nH]c(C(=O)NCc2ccco2)c1 | 2 | -2 | -1 | 5 | 5 | nt | nt
COc1ccc2c(c1)C=C(CN1CCC(CO)(CCc3ccccc3)CC1)CO2 | 0 | 3 | 36* | -8 | -180 | 54* | 1
O=C(C1CCN(S(=O)(=O)c2ccccc2)CC1)N1CCc2ccccc21 | 0 | 8 | -2 | -20 | 8 | nt | nt
CCN(CC)CC(=O)Nc1sc2c(c1C(=O)c1ccccc1OC)CCC2 | 0 | 11* | 4 | -29 | -16 | nt | nt
COc1ccc(-n2cc(CNCc3cccnc3)c(-c3cccc(F)c3)n2)cc1 | 0 | 1 | 55* | -4 | -279 | 404* | 2
CSC(=Nc1ccccc1)N=C(SCc1ccccc1)N(C)C | nt | 11 | 76* | -41 | -333 | 38* | 0
COc1ccc(F)cc1CN1CCN(C(=O)CCC(=O)Nc2nnc(C(C)C)s2)CC1 | -1 | -8 | 25* | -28 | -143 | 25* | 3
Nc1cc(Nc2ccc(Br)cc2)nc(N)n1 | -1 | 11 | 4 | -7 | -22 | nt | nt
CCc1c(N)nc(N)nc1Nc1ccccc1C | nt | -3 | 21* | 13 | -105 | 1 | 5
COC1=C(c2ccccc2)C(=O)c2ccccc2C1=O | 0 | -3 | 8 | 36 | -57 | nt | nt
Cc1ccc(N/N=C/c2ccncc2)cc1 | 1 | -1 | -6 | 2 | 31 | nt | nt
O=C(Cn1c(-c2ccccc2)c[n+]2ccsc12)c1ccc(Br)cc1 | 0 | 4 | 171* | -12 | i | 3 | -1
COc1ccc(S(=O)(=O)N2CCC(C(=O)N[C@@H](C)C(=O)NC3CCCC3)CC2)cc1 | 0 | -2 | -2 | 12 | 11 | nt | nt
Cc1ccc2sc(N(CCCN(C)C)C(=O)c3ccc(S(=O)(=O)N4CCc5ccccc5C4)cc3)nc2c1C | -1 | -5 | 21* | -11 | -136 | 0 | 1
Cc1cc(C(=O)Cn2cnc3ccccc3c2=O)c(C)n1C1CC1 | -2 | 1 | 0 | -3 | -2 | nt | nt
CCCCNS(=O)(=O)NC(=O)C1=C(N2CCCC2)COC1=O | 2 | 1 | -2 | -3 | 10 | nt | nt
O=C(Nc1cccc(-c2nc3ccccc3[nH]2)c1)c1cccc(NC(=O)c2ccco2)c1 | -1 | 7 | 88* | 13 | -459 | -2 | -1
CC(=O)N/C(=N/c1nc(C)cc(C)n1)Nc1cccc(C)c1 | ? | 1 | -1 | -5 | 7 | nt | nt
N#CCCN(C(=O)COc1ccc(F)cc1Br)c1ccccc1F | 0 | -2 | -3 | 5 | 14 | nt | nt
